Source: PubChem BioAssay
Calls of active or inactive are those of the source.

Key:
[1] = test system: Wnt5a (protein binding on small-molecule microarray); experiment: small molecules binding Wnt5a protein – biophysical, small-molecule microarray, 635/667 nm fluorescence, primary screen (AID 1142); settings: 635 nm fluorescence, higher = more signal;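 further: fluorescence read at 667 nm with signal to noise per printed feature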
[2] = ATP-based viability of Huh7 replicon cells – cell-based, CellTiter-Glo luminescence, basal, 48 h, cytotoxicity control for HCV replication inhibitor project, primary screen (AID 1143); settings: higher = more signal, called active from +8 up or from −8 down;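 further: Huh7 hepatoma cells carrying a hepatitis C replication reporter with no stimulus; test concentration not given here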
[3] = basal CRE-LacZ reporter activity in PC12 – cell-based, unstimulated, primary screen (AID 1145); settings: no forskolin, luminescence, 4.5 h, higher = more signal, called active from +8 up or from −8 down
[4] = forskolin-driven CRE-LacZ activity in PC12 – cell-based, CRE-LacZ reporter, forskolin-stimulated, primary screen (AID 1146); settings: luminescence, 4.5 h, higher = more signal, called active from +8 up or from −8 down;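 further: PC12 cells with 6xCRE LacZ reporter stimulated by forskolin 10 µM; beta-galactosidase reporter signal reflecting CREB driven transcription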
[5] = target: Streptavidin (Streptomyces avidinii) (UniProt P22629); experiment: compounds binding control protein streptavidin – biophysical, small-molecule microarray, 635/667 nm fluorescence, artefact control for SMM compound annotation, primary screen (AID 1147); settings: higher = more signal;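 further: signal reflects streptavidin binding to arrayed compounds as a control protein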
[6] = probe aInhba binding on compound microarray – biochemical, small-molecule microarray, 635/667 nm fluorescence, primary screen (AID 1148); settings: higher = more signal;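 further: score merges 667nm spot fluorescence with signal-to-noise for antibody binding to printed compounds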
[7] = target: Torsin-1A (Homo sapiens) (UniProt O14656); experiment: TOR1A wild-type binding on microarray – cell lysate, small-molecule microarray, lysate, 635/667 nm, primary screen (AID 1149); settings: COS7 hTOR1A-WT lysate, 635 nm fluorescence, higher = more signal
[8] = target: Torsin-1A (Homo sapiens) (UniProt O14656); experiment: torsin A mutant lysate binding on microarrays – cell lysate, small-molecule microarray, COS7 lysate, 635/667 nm fluorescence, primary screen (AID 1150); settings: COS7 hTOR1A mutant lysate, 635 nm fluorescence, higher = more signal;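 further: score pools 667 nm emission and signal to noise measuring lysate protein binding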
[9] = test system: Sonic hedgehog protein (Shh); experiment: Sonic hedgehog microarray binding compounds – biochemical, small-molecule microarray, 635/667 nm fluorescence, primary screen (AID 1151); settings: 635 nm fluorescence, higher = more signal;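 further: Shh protein binding to compounds spotted on small-molecule microarray slides; score combines spot fluorescence intensity with signal-to-noise across triplicate slides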
[10] = optical density shifts of acrAB sulA E. coli – strain DRC41, OD650, 48 h, E. coli filamentation inducer project, primary screen (AID 1152); settings: higher = more signal, called active from +8 up or from −8 down;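 further: E. coli MC1000 strain DRC41 lacking acrAB efflux pump and sulA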
[11] = probe aLefty1 binding on compound microarray – biochemical, small-molecule microarray, 635/667 nm fluorescence, primary screen (AID 1153); settings: higher = more signal;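 further: score merges spot fluorescence with signal-to-noise ratio from the scanned slide images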
[12] = plasmodial surface anion channel blockers, osmotic lysis – cell-based, P. falciparum Indochina, OD700, 1 h, primary screen (AID 1154); settings: P. falciparum Indochina infected RBC osmotic lysis, higher = more signal, called active from +8 up or from −8 down
[13] = plasmodial surface anion channel blockers, osmotic lysis – cell-based, P. falciparum Indochina, OD700, 2 h, primary screen (AID 1155);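 further: lysis reports solute entry through the parasite surface anion channel PSAC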; settings: P. falciparum Indochina infected erythrocytes, higher = more signal, called active from +8 up or from −8 down
[14] = changes in parasitized red cell lysis, either direction – P. falciparum Indochina, OD700, 3 h, PSAC antagonist project, primary screen (AID 1156); settings: P. falciparum-infected erythrocytes, osmotic lysis, higher = more signal, called active from +8 up or from −8 down
[15] = plasmodial surface anion channel blockers, osmotic lysis – cell-based, P. falciparum Indochina, OD700, 18 h, primary screen (AID 1157); settings: P. falciparum Indochina infected erythrocytes, osmotic lysis OD700, 18 h; higher = more signal, called active from +8 up or from −8 down
[16] = S6 kinase pathway phospho-S6 level changes – cell-based, A549, cytoblot, luminescence, serum-stimulated, primary screen (AID 1158); settings: 5 h, higher = more signal;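 further: serum-stimulated A549 lung adenocarcinoma cells; signal is phosphorylated S6 detected by cytoblot immunostaining with HRP secondary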
[17] = target: NADPH oxidase 2 (Homo sapiens) (UniProt P04839); experiment: compounds shifting NOX2 Amplex Red fluorescence – cell-based, HEK293-NOX2, PMA-stimulated, NOX inhibitor project, primary screen (AID 1159); settings: 45 min, higher = more signal, called active from +8 up or from −8 down; further: test concentration not given here
[18] = target: NADPH oxidase 4 (Homo sapiens) (UniProt Q9NPH5); experiment: compounds shifting NOX4 Amplex Red fluorescence – cell-based, HEK293-NOX4, tetracycline-induced, NOX inhibitor project, primary screen (AID 1160); settings: HEK293-NOX4, Amplex Red H2O2 fluorescence, 45 min; higher = more signal, called active from +8 up or from −8 down
[19] = target: NADPH oxidase 5 (Homo sapiens) (UniProt Q96PH1); experiment: compounds shifting NOX5 Amplex Red fluorescence – cell-based, HEK293-NOX5, NOX inhibitor project, primary screen (AID 1161); settings: HEK293-NOX5, ionomycin, 45 min, higher = more signal
Sequence of NADPH oxidase 5 (Homo sapiens) (Q96PH1 whole entry, looked up): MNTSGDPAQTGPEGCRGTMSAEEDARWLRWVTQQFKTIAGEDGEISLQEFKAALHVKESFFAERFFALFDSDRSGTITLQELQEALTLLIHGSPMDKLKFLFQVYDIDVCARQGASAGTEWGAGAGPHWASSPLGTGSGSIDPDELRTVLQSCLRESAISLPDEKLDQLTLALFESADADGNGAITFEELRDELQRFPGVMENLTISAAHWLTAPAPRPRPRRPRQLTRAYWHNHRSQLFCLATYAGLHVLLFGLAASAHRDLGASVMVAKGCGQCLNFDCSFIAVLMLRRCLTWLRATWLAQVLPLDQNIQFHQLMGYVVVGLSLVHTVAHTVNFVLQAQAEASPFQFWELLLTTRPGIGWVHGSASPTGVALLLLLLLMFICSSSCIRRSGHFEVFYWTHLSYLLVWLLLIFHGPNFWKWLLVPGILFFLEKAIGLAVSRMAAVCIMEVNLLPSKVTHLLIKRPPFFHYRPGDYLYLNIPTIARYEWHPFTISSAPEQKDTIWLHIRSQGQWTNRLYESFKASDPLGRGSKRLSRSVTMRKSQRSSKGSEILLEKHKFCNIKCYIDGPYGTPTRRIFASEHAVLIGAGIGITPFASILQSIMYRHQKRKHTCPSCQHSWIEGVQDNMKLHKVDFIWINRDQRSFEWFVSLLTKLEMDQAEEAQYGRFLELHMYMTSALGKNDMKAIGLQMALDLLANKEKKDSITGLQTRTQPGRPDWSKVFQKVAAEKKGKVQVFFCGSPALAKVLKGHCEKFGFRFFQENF

Sequence of NADPH oxidase 2 (Homo sapiens) (P04839 whole entry, looked up): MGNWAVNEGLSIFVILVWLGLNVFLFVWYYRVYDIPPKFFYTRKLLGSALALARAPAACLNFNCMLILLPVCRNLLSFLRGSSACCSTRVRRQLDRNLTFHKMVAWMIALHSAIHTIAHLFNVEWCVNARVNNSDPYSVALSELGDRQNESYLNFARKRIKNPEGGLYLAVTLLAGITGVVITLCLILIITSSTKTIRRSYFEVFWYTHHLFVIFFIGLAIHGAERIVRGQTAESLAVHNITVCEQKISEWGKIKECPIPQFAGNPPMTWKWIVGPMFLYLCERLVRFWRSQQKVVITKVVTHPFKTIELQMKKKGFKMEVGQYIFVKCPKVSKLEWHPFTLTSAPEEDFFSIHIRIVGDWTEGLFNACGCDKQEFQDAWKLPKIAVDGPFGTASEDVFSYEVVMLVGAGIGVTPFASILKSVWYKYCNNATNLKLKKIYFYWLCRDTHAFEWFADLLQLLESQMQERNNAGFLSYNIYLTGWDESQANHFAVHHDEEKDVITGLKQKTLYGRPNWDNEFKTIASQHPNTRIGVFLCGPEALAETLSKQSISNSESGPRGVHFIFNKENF
Sequence of Streptavidin (Streptomyces avidinii) (P22629 whole entry, looked up): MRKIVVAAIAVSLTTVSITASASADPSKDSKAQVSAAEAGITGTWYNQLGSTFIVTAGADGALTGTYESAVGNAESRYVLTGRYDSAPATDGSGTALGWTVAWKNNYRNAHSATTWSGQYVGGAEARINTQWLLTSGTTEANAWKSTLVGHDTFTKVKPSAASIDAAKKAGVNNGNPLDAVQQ
Sequence of NADPH oxidase 4 (Homo sapiens) (Q9NPH5 whole entry, looked up): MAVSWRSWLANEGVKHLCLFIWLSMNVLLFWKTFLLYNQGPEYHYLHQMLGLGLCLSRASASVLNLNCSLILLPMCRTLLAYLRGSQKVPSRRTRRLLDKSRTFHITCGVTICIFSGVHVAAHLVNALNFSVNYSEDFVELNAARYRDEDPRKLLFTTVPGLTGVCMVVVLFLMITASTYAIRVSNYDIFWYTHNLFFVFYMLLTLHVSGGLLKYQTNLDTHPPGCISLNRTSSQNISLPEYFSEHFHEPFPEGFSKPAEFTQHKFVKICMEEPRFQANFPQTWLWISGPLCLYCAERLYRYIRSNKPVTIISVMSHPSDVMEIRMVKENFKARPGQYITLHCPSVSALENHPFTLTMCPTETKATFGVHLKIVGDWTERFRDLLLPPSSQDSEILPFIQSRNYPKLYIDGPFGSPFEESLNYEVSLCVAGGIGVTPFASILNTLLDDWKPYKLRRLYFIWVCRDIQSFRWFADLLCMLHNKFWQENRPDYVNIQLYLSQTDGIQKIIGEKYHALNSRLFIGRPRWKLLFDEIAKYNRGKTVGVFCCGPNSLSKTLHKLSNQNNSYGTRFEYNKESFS
Sequence of Torsin-1A (Homo sapiens) (O14656 whole entry, looked up): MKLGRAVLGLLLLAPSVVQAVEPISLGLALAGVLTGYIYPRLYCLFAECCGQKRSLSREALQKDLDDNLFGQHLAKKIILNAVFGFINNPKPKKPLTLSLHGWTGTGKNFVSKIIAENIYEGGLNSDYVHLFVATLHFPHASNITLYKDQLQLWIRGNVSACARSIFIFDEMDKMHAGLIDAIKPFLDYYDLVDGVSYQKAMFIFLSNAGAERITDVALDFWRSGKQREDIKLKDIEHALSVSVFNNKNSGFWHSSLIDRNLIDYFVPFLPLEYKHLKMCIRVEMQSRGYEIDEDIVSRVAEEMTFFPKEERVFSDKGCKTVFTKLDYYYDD

## CO[C@H]1O[C@H](CO)[C@@H](OC(=O)CCc2ccccc2)[C@@H]2OC(=O)[C@H](Cc3cccc(Br)c3)C/C=C/C[C@@H](Cc3cccc(Br)c3)C(=O)O[C@@H]12
[1]
  composite z-score: -0.0182
[2]
  z-score: -3.47 (inactive)
[3]
  z-score: -0.198 (inactive)
[4]
  z-score: -0.896 (inactive)
[5]
  composite z-score: -0.115
[6]
  composite z-score: -0.147
[7]
  composite z-score: 1.07
[8]
  composite z-score: 0.358
[9]
  composite z-score: -0.149
[10]
  z-score: 3.1 (inactive)
[11]
  composite z-score: -0.139
[12]
  z-score: 1.18 (inactive)
[13]
  z-score: -0.807 (inactive)
[14]
  z-score: -0.856 (inactive)
[15]
  z-score: -1.19 (inactive)
[16]
  z-score: 2.26
[17]
  z-score: 2.16 (inactive)
[18]
  z-score: 1.57 (inactive)
[19]
  z-score: 1.28

## CO[C@H]1COC(=O)[C@@H](C)NC(=O)CC=C[C@@H](C)[C@H](OC)COC(=O)CC=C[C@@H]1C
[1]
  composite z-score: 0.0227
[2]
  z-score: -2.38 (inactive)
[3]
  z-score: -0.747 (inactive)
[4]
  z-score: -1.2 (inactive)
[5]
  composite z-score: 0.0569
[6]
  composite z-score: -0.39
[7]
  composite z-score: 1.45
[8]
  composite z-score: 1.69
[9]
  composite z-score: 2.21
[10]
  z-score: 0.394 (inactive)
[11]
  composite z-score: 0.0455
[12]
  z-score: 1.08 (inactive)
[13]
  z-score: -0.211 (inactive)
[14]
  z-score: 0.237 (inactive)
[15]
  z-score: -1.58 (inactive)
[16]
  z-score: 0.722
[17]
  z-score: 0.714 (inactive)
[18]
  z-score: 0.981 (inactive)
[19]
  z-score: 0.539

## CN(C)CCCC[C@@H]1NC(=O)[C@@H]2C[C@H](C(=O)NCCCCCNC(=O)CS)[C@H](c3ccc(O)cc3)N2C1=O
[1]
  composite z-score: 0.202
[2]
  z-score: 0.0694 (inactive)
[3]
  z-score: -0.667 (inactive)
[4]
  z-score: -1 (inactive)
[5]
  composite z-score: 0.799
[6]
  composite z-score: 0.264
[7]
  composite z-score: 1.4
[8]
  composite z-score: 0.847
[9]
  composite z-score: 2.06
[10]
  z-score: 1.04 (inactive)
[11]
  composite z-score: -0.227
[12]
  z-score: 1.06 (inactive)
[13]
  z-score: -1.21 (inactive)
[14]
  z-score: -3.46 (inactive)
[15]
  z-score: -2.25 (inactive)
[16]
  z-score: 0.209
[17]
  z-score: 0.109 (inactive)
[18]
  z-score: 0.501 (inactive)
[19]
  z-score: 0.398

## CC(C)(C)OC(=O)CC[C@@]1(C(=O)NCc2ccccc2)N=C(c2ccc(OCCCO)cc2)O[C@@H]1c1ccccc1
[1]
  composite z-score: 0.337
[2]
  z-score: -4.58 (inactive)
[3]
  z-score: 0.573 (inactive)
[4]
  z-score: -2.42 (inactive)
[5]
  composite z-score: 1.41
[6]
  composite z-score: 0.346
[7]
  composite z-score: 0.461
[8]
  composite z-score: 1.04
[9]
  composite z-score: -0.282
[10]
  z-score: 1.9 (inactive)
[11]
  composite z-score: 0.736
[12]
  z-score: 23.9 (active)
[13]
  z-score: 11.3 (active)
[14]
  z-score: 1.61 (inactive)
[15]
  z-score: 1.7 (inactive)
[16]
  z-score: 3.43
[17]
  z-score: -1.25 (inactive)
[18]
  z-score: 0.596 (inactive)
[19]
  z-score: -0.58
